Laboratory results published in PubChem BioAssay AID1159580 (chemical genetic matrix, 2015).
The campaign covered roughly 5,500 compounds. About 2,000 (36%) were called active. Not shown: some 18% with an inconclusive outcome. Rule as the data show it: active = normalized growth mostly below about 0.91 (no sharp cut-off); inconclusive = no clear call, values can overlap the other calls; inactive = mostly above about 0.92. The list shows a part of the results.

Assay: chemical genetic growth profiling, strain panel (AID 1159580);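 also: tested at 20 µM; growth read once vehicle control cultures reached saturation at 30 °C; 1 = growth at the plate median or of vehicle wells; lower values mean less growth of the strain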
Conditions: S. cerevisiae deletion strains, growth OD
[1] = locus YAL013W, strain DEP1, hits give low values
[2] = locus YDR150W, strain NUM1, hits give low values
[3] = locus YGR078C, strain PAC10, hits give low values
[4] = locus YNL153C, strain GIM3, hits give low values
[5] = locus YPL241C, strain CIN2, hits give low values

Measured: normalized growth

Nc1ccc(C(=O)/C(=C\c2cccc([N+](=O)[O-])c2)C(=O)c2ccc(-c3ccccc3)cc2)cc1
inactive: [1] 0.99 | locus YBR229C, strain ROT2, hits give low values 0.984 | locus YDL101C, strain DUN1, hits give low values 0.997 | [2] 0.975 | locus YEL061C, strain CIN8, hits give low values 0.999 | [3] 0.997 | locus YHR030C, strain SLT2, hits give low values 0.869 | locus YHR087W, strain rtc3, hits give low values 0.993 | locus YJL187C, strain SWE1, hits give low values 1 | locus YJR043C, strain POL32, hits give low values 0.979 | locus YJR075W, strain HOC1, hits give low values 0.997 | locus YKL190W, strain CNB1, hits give low values 0.997 | locus YLR039C, strain RIC1, hits give low values 1 | locus YLR058C, strain SHM2 (second series), hits give low values 0.987 | locus YLR085C, strain ARP6, hits give low values 0.877 | locus YLR262C, strain YPT6, hits give low values 0.915 | locus YML094W, strain GIM5, hits give low values 0.993 | locus YMR219W, strain ESC1, hits give low values 0.988 | locus YMR263W, strain SAP30, hits give low values 1.01 | [4] 0.966 | locus YNL298W, strain CLA4 (second series), hits give low values 0.936 | locus YNL322C, strain KRE1, hits give low values 0.971 | locus YNR030W, strain Alg12, hits give low values 0.955 | locus YPL055C, strain LGE1, hits give low values 1 | [5] 0.949 | locus YPR135W, strain CTF4, hits give low values 0.945

CCN1C[C@]2(C)CC[C@H](O)[C@@]34C5C[C@@H]6[C@@H](OC)C[C@@](O)(C5[C@H]6O)[C@@H](CC23)C14 (some centres not stated)
inactive: [1] 1.01 | locus YAL040C, strain CLN3, hits give low values 1 | locus YCL061C, strain MRC1 (second series), hits give low values 1 | [2] 0.996 | locus YDR363W, strain ESC2, hits give low values 1.03 | locus YER002W, strain NOP16, hits give low values 1.01 | [3] 0.999 | locus YGR229C, strain SMI1, hits give low values 1.02 | locus YMR307W, strain GAS1, hits give low values 0.999 | locus YNL128W, strain TEP1, hits give low values 1 | [4] 1.01 | locus YNL175C, strain NOP13, hits give low values 1.01 | locus YNL197C, strain WHI3, hits give low values 1.01 | locus YNL224C, strain SQS1, hits give low values 0.997 | locus YOR083W, strain WHI5 (second series), hits give low values 1.01 | [5] 1
